From PubChem
T cruzi growth-1 – T. cruzi proliferation inhibition; actives 5.9% (n = 77,000); T. cruzi beta-gal in NIH3T3, GalScreen luminescence, 90 h; inhibition, % at 8.34 µM; AID 624255;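 active = mean inhibition above about 93%, with at least 55% of replicates each passing it, limit read from the data, passing the limit was not always enough; inconclusive = only one of those two conditions holds; inactive = neither condition holds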
C diff growth – inhibitors of Clostridium difficile growth | Clostridium difficile clinical isolate growth, OD600, 24 h; active compounds read low | growth activity, negative = inhibition, % at 16 µg/mL (by protocol) | actives 0.25% (n = 86,000) | AID 1259249;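 active = mean growth activity at or below -80% and every replicate also at or below -80%; inconclusive = mean at or below -80% but some replicate above -80%; inactive = mean growth activity above -80%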
Pf Dd2 inh – blocks growth of Plasmodium falciparum Dd2 parasites; P. falciparum Dd2 growth, SYBR Green, 72 h; active compounds read low; activity change, % at 10 µM; actives 2.3% (n = 94,000); in the data active = activity change below about -80%; inconclusive = no clear call, values can overlap the other calls
T cruzi growth-2 – inhibitors of T. cruzi proliferation; inhibition, % at 8.35 µM; shares compounds with T cruzi growth-1; T. cruzi beta-gal in NIH3T3, GalScreen luminescence, 90 h; actives 72% (n = 5,600);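 active = mean replicate inhibition above about 95% and at least 55% of replicates individually reaching it, limit read from the data; inconclusive = only one of the two criteria is met; inactive = neither criterion is met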
T cruzi growth-3 – inhibitors of T. cruzi proliferation. shares compounds with T cruzi growth-1. T. cruzi beta-gal in NIH3T3, GalScreen luminescence, 90 h. inhibition, % at 2.09 µM. actives 21% (n = 5,600);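 active = mean inhibition above about 95%, with at least 55% of replicates also reaching it, limit read from the data; inconclusive = meets just one of the two conditions; inactive = meets neither condition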
3T3 cytotox – kills mouse NIH/3T3 fibroblasts. cytotoxicity (signal decrease), % at 8.35 µM. actives 14% (n = 5,600). NIH/3T3 viability, CellTiter-Glo ATP luminescence, 90 h. shares compounds with T cruzi growth-1;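 active = mean signal decrease across replicates above about 35% based on untreated-well scatter, with enough replicates individually passing, limit read from the data; inconclusive = no rule stated though some were filed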
NIH3T3 tox 2 – kills mouse NIH/3T3 fibroblasts; shares compounds with T cruzi growth-1; NIH/3T3 viability, CellTiter-Glo ATP luminescence, 90 h; inhibition, % at 24.9 µM; actives 56% (n = 5,600); AID 651744;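 active = mean loss of cell viability signal at or above a set limit, and enough replicates individually reaching it; inconclusive = meets only the mean limit or only the replicate share; inactive = meets neither condition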
Hits are given with their value; i = inactive; ? = inconclusive; nt = no result given; ! = repeats disagree. Sampled rows, rich in hits. Any-hit rate of the full collection: about 6.7%.

SMILES	T cruzi growth-1	C diff growth	Pf Dd2 inh	others
CCC(=O)N(C)C[C@H]1[C@H](c2ccc(-c3cccnc3)cc2)[C@@H](CO)N1C(C)=O	i	i	i
COc1ccc(NC(=O)N(C)C[C@H]2Oc3c(NC(=O)c4cnccn4)cccc3C(=O)N([C@H](C)CO)C[C@@H]2C)cc1	i	i	i
O=C(C[C@@H]1CC[C@@H]2[C@H](COC[C@@H](O)CN2C(=O)Nc2ccc(C(F)(F)F)cc2)O1)NCCc1ccncc1	i	i	i
COCC(=O)NC[C@H]1N[C@H](CO)[C@H]1c1ccc(-c2ccccc2F)cc1	i	i	i
C[C@@H]1CN([C@@H](C)CO)S(=O)(=O)c2ccc(Br)cc2O[C@H]1CN(C)C(=O)C1CCCCC1	i	i	i
Cc1noc(C)c1NC(=O)N1C[C@@H](O)COC[C@H]2O[C@@H](CC(=O)NCC3CC3)CC[C@@H]21	?	i	nt	T cruzi growth-2=i;T cruzi growth-3=i;3T3 cytotox=i;NIH3T3 tox 2=i
C[C@@H]1CN([C@@H](C)CO)C(=O)c2cc(NS(=O)(=O)c3cccs3)ccc2O[C@@H](C)CCCCO[C@H]1CN(C)Cc1ccc(C(=O)O)cc1	i	i	i
C[C@@H](NC(=O)C[C@H]1C[C@@H]2c3cc(NC(=O)C4CCC4)ccc3O[C@@H]2[C@H](CO)O1)c1ccccc1	nt	i	i
Cc1ccccc1S(=O)(=O)N1C[C@H](O)COC[C@H]2O[C@H](CC(=O)O)CC[C@@H]21	i	i	i
C[C@H]1CN([C@@H](C)CO)C(=O)Cc2cc(N(C)C)ccc2O[C@H]1CN(C)Cc1ccc2c(c1)OCO2	i	i	i
Cc1cccc(-c2ccc([C@H]3[C@@H](CO)N4CCCCN(C(=O)c5cccnc5)C[C@H]34)cc2)c1	114	i	i	T cruzi growth-2=96;T cruzi growth-3=i;3T3 cytotox=i;NIH3T3 tox 2=?
CCCNC(=O)N1[C@@H]2CN(C(=O)c3cccnc3)c3ccccc3[C@@H]2[C@@H]1CO	i	i	i
CO[C@@H](CN(C)S(=O)(=O)c1cccc(Cl)c1)[C@H](C)CN([C@@H](C)CO)S(=O)(=O)c1cccc(Cl)c1	110	nt	i	T cruzi growth-2=i;T cruzi growth-3=i;3T3 cytotox=49;NIH3T3 tox 2=72
CO[C@H]1CN(C)C(=O)c2ccc(NC(=O)c3nc4ccccc4s3)cc2OC[C@@H](C)N(Cc2cccnc2)C[C@@H]1C	i	i	i
CO[C@H]1CN(C)C(=O)c2cc(NC(=O)Nc3c(C)noc3C)ccc2OC[C@H](C)N(C)C[C@H]1C	i	i	i
CN1c2ccc(C3=CCCCC3)cc2[C@@H]2[C@@H](CCN2C(=O)NC2CCCC2)[C@H]1CO	nt	i	i
O=C(NCCN1CCCCC1)[C@@H]1N[C@@H]2c3ccc(-c4ccncc4)c(=O)n3C[C@@H]2[C@H]1CO	101	nt	i	T cruzi growth-2=i;T cruzi growth-3=i;3T3 cytotox=i;NIH3T3 tox 2=i
COc1ccc2c3c([nH]c2c1)[C@H](CO)N(Cc1ccc(F)cc1)CC31CCN(C)CC1	nt	i	i
C[C@H]1CN([C@@H](C)CO)C(=O)c2cc(NC(=O)Cn3cnnn3)ccc2O[C@H]1CN(C)Cc1ccc(Cl)c(Cl)c1	i	i	i
CO[C@H]1CN(C)C(=O)c2ccc(NC(=O)c3nc4ccccc4s3)cc2OC[C@@H](C)N(Cc2ccncc2)C[C@H]1C	nt	nt	i
O=C(NC1CCCC1)N1CC(=O)N2[C@H](C1)[C@@H](c1ccc(/C=C/c3ccccc3)cc1)[C@@H]2CO	nt	i	i
C[C@H]1CN([C@@H](C)CO)C(=O)Cc2cc(NC(=O)Cc3cn(C)c4ccccc34)ccc2O[C@H]1CN(C)Cc1ccc(C(=O)Nc2ccccc2N)cc1	102	i	i	T cruzi growth-2=96;T cruzi growth-3=i;3T3 cytotox=i;NIH3T3 tox 2=63
COc1ccc(NC(=O)N2CCCCN3[C@H](C2)[C@@H](c2ccc(C4=CCCC4)cc2)[C@@H]3CO)cc1	i	i	i
CC(C)CC#Cc1ccc2c(c1)O[C@H](CN(C)C(=O)c1ccccc1)[C@@H](C)CN([C@@H](C)CO)S2(=O)=O	122	i	i	T cruzi growth-2=102;T cruzi growth-3=i;3T3 cytotox=i;NIH3T3 tox 2=105
